HPGD inh: HPGD (human) dehydrogenase inhibition; P15428; purified HPGD, NADH fluorescence kinetic, PGE2 substrate; Potency, µM, hits mostly inhibitors; actives 4.3% (n = 150,000); AID 894
Target sequence (P15428 whole entry, looked up): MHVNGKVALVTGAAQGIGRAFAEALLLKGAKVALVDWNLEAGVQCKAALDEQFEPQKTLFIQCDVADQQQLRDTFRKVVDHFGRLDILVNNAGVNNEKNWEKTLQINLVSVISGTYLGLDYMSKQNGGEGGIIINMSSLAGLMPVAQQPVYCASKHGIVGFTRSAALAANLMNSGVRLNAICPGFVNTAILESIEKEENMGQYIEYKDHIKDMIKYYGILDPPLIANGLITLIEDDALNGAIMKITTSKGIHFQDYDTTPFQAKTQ
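20 nM HPGD preincubated 15 min at room temperature with compound in 50 mM Tris-HCl pH 8, 0.01% Tween 20. Started with 1 mM NAD+ and 30 uM prostaglandin E2; NADH fluorescence (360/450 nm) read 5 times over 30-s intervals, last minus first.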
ALOX12 inhib: blocks human 12-lipoxygenase activity | Potency, µM (top dose mostly 57.1 µM), actives largely listed as inhibitors | purified 12-hLO, xylenol orange hydroperoxide absorbance | actives 0.12% (n = 150,000); active = well fitted inhibition curve with a large enough effect; inconclusive = small, poorly fitted or top-dose-only effect; note: nearly all actives have a fitted effect of over 55% in size
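Purified human 12hLO (150 nM), preincubated 15 min with compound, then 40 uM arachidonic acid for 30 min, room temperature, Hepes pH 7.0 with 0.01% Triton X-100. Hydroperoxide detected by ferrous iron/xylenol orange; 573/405 nm absorbance ratio gives reaction progress.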
PNC assembly inh: blocks assembly of the perinucleolar compartment; PC3M PTB-GFP, PNC prevalence imaging, 16 h; active compounds read low; activity change (PNC), negative = inhibition, % at 10 µM; actives 3.1% (n = 140,000); AID 2417;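 active = readout at or below -70, meaning at least 70% loss of cells showing the perinucleolar compartment, a nuclear body marking cancer cells; inconclusive = readout between -30 and a set limit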
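Compounds are pinned in duplicate onto adhered PC3M cells stably expressing GFP-tagged PTB and incubated 16 h at 37 C. Cells are then fixed, nuclei stained with Hoechst, and PNC-positive cells counted.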
Lamin A splicing: changes lamin A minigene splicing in HeLa cells; Potency, µM (top dose mostly 46.1 µM), usual class: inhibitors; actives 0.01% (n = 200,000); HeLa LMNA splicing GFP/RFP minigene ratio, 48 h; active = well fitted inhibition curve with a large enough effect in the signal ratio, with a control signal flat, not every such curve was filed as active; inconclusive = small, poorly fitted or top-dose-only effect, or effect the other way, or a change in a side signal; the % refers to the signal ratio
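Read-out is the ratio of GFP to DsRed2 object intensity, acquired by 488 nm laser-scanning cytometry on HeLa lamin A-EGFP minigene reporter cells. Compound incubation 48 hrs at 37 °C in Opti-MEM with 2% FBS; DMSO 0.5% final.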
ALDH1A1 block: ALDH1A1 (human) enzyme inhibition | Potency, µM (highest dose often 75.3 µM), hits mostly inhibitors | P00352 | Purified ALDH1A1, NADH fluorescence, propionaldehyde substrate | AID 1030 | actives 7.3% (n = 220,000)
A number is an active result; [ ] = another dose, or the depositor's remark. Hits are enriched below; roughly 10% of the tested compounds scored in any of these assays. Unless noted, calls come from the whole dose curve; as a rule, active = well fitted inhibition curve with a large enough effect (not every such curve was filed as active); inconclusive = small, poorly fitted or top-dose-only effect, or another doubt; inactive = no such curve, though single readings can be large or run the other way.

For O=C(O)C1(c2ccc(Cl)cc2)CCC1 the results were HPGD inh inactive, ALOX12 inhib inactive, PNC assembly inh -81, Lamin A splicing inactive and ALDH1A1 block inactive.
`C[N+]1(C)C2CCC1CC(OC(=O)c1c[nH]c3ccccc13)C2` (stereo unspecified) gave HPGD inh inactive, Lamin A splicing inconclusive and ALDH1A1 block 22µM.
Screening Nc1c(Cl)c(Cl)nc(C(=O)O)c1Cl returned HPGD inh inactive, ALOX12 inhib inactive and ALDH1A1 block inactive.
CCC(=O)c1c(O)n(C2CCCCCC2)c(=O)[nH]c1=O was read as HPGD inh inactive, ALOX12 inhib inactive, PNC assembly inh inactive, Lamin A splicing inconclusive and ALDH1A1 block 25µM.
C[C@@]12CC[C@H](O[C@@H]3O[C@H](CO)[C@@H](O)[C@H](O)[C@@H]3O)C[C@@H]1CC[C@H]1[C@H]2CC[C@@]2(C)[C@@H](C3=CCOC3=O)CC[C@]12O was read as HPGD inh inactive, ALOX12 inhib inactive[11.4 µM] and ALDH1A1 block inactive[13.5 µM].
`CC(=NCCO)c1c(O)n(C2CCCCC2)c(=O)[nH]c1=O` gave HPGD inh inactive, ALOX12 inhib inactive, PNC assembly inh inactive, Lamin A splicing inconclusive and ALDH1A1 block inconclusive.
`N#Cc1c(/N=C/c2c(O)n(Cc3ccco3)c(=O)[nH]c2=O)sc2c1CCCC2` gave HPGD inh inactive, ALOX12 inhib inactive, PNC assembly inh inactive, Lamin A splicing inactive and ALDH1A1 block 28µM.
`O=C(CCCN1CCC2(CC1)C(=O)N(Cc1cccc(F)c1)CN2c1ccccc1)c1ccc(F)cc1` gave HPGD inh inactive, ALOX12 inhib inactive and ALDH1A1 block inactive.
For O=C1C=CC(=O)C=C1 the results were HPGD inh inactive, ALOX12 inhib inactive, Lamin A splicing inactive and ALDH1A1 block inconclusive.
`COc1cccc(C(=O)C2CCCN(Cc3ccccn3)C2)c1` (stereo unspecified) gave ALDH1A1 block inactive.
`CCC(=Nc1ccc(OC)cc1OC)c1c(O)n(C2CCCCC2)c(=O)[nH]c1=O` gave HPGD inh 28µM, ALOX12 inhib inactive, PNC assembly inh inactive, Lamin A splicing inconclusive and ALDH1A1 block inconclusive.
For O=C(c1cccc([N+](=O)[O-])c1)C12CN3CN(CN(C3)C1)C2 the results were Lamin A splicing inconclusive and ALDH1A1 block inactive.
CC(=O)c1ccc2c(c1)C1C(Cl)C(Sc3ccccc3[N+](=O)[O-])CC1C(c1ccccc1)N2 (stereo unspecified) was read as HPGD inh inactive, ALOX12 inhib inactive, PNC assembly inh -97, Lamin A splicing inactive and ALDH1A1 block 7.9µM.
Screening FC(F)(F)c1nc2ccc(SSc3ccc4nc(C(F)(F)F)[nH]c4c3)cc2[nH]1 returned HPGD inh 4µM, ALOX12 inhib inactive[11.4 µM] and ALDH1A1 block 2.2µM.
For O=C(Nc1cccc(F)c1)N1CCCC2(CCN(C(=O)Oc3ccccc3)CC2)C1 the results were HPGD inh inactive, ALOX12 inhib inactive and ALDH1A1 block inactive.
For CCCn1c(C)cc(C=O)c1C the results were ALDH1A1 block 7.1µM.
Screening COc1ccc(CCNCc2ccncc2)cc1 returned HPGD inh inactive, ALOX12 inhib inactive, PNC assembly inh inactive, Lamin A splicing inactive and ALDH1A1 block 22µM.
Screening CCN(CC)C(=O)C(C(=O)c1cccc([N+](=O)[O-])c1)n1cc(Cl)ccc1=O (stereo unspecified) returned ALDH1A1 block 18µM.
For O=C1C=CC(=O)C(Cl)=C1 the results were HPGD inh 1µM, ALOX12 inhib inconclusive and ALDH1A1 block 1.8µM.
`O=c1c2cc(Cl)cc(Cl)c2nc(CN2CCOCC2)n1-c1ccccc1F` gave HPGD inh inactive, ALOX12 inhib inactive, PNC assembly inh inconclusive, Lamin A splicing inactive and ALDH1A1 block 14µM.
`CCC(C)n1c(C)cc(C(N)=O)c1C` (stereo unspecified) gave Lamin A splicing inactive and ALDH1A1 block inactive.
CC(=O)c1ccc2c(c1)C1C(Cl)C(Sc3ccccc3[N+](=O)[O-])CC1C(c1ccccc1[N+](=O)[O-])N2 (stereo unspecified) was read as HPGD inh inconclusive, ALOX12 inhib inconclusive, PNC assembly inh inconclusive, Lamin A splicing inactive and ALDH1A1 block inconclusive.
CC[N+](=O)[O-] was read as HPGD inh inactive, ALOX12 inhib inactive and ALDH1A1 block inactive.
For NC(N)=NC(=O)c1nc(Cl)c(N)nc1N the results were HPGD inh inconclusive, ALOX12 inhib inactive, PNC assembly inh -115, Lamin A splicing inconclusive and ALDH1A1 block inactive.
Screening Cc1cc(C=O)c(C)n1C(C)C returned ALDH1A1 block 14µM.
CCN(CC)c1ccc(CN(C)CCc2ccc(OC)c(OC)c2)cc1 was read as HPGD inh inactive, ALOX12 inhib inactive, PNC assembly inh inactive, Lamin A splicing inactive and ALDH1A1 block 13µM.
Screening CCCCCC1CC(CC#CCN2CCOCC2)C(=O)O1 (stereo unspecified) returned HPGD inh inactive, ALOX12 inhib inactive, PNC assembly inh inconclusive, Lamin A splicing inactive and ALDH1A1 block 6.3µM.
`O=C(Cc1ccccc1)N1CCN(CC2CC3C=CC2C3)CC1` (stereo unspecified) gave HPGD inh inactive, ALOX12 inhib inactive, PNC assembly inh inactive, Lamin A splicing inactive and ALDH1A1 block inactive.
`Cc1cnn(-c2cc(Oc3ccccc3)ncn2)c1` gave ALOX12 inhib inactive, PNC assembly inh inactive, Lamin A splicing inactive and ALDH1A1 block 22µM.
For CC(C)(C)c1cc(C#N)cc(Br)c1OP(=O)(Oc1c(Br)cc(C#N)cc1C(C)(C)C)c1ccccc1 the results were HPGD inh inactive, ALOX12 inhib inactive[11.4 µM] and ALDH1A1 block inactive[13.5 µM].
`COc1c(C)cc(C(=O)C2CCCN(Cc3ccccn3)C2)cc1C` (stereo unspecified) gave ALDH1A1 block 32µM.
CC(=O)c1cccc(OCC(O)CN2CC=C(c3ccccc3)CC2)c1 (stereo unspecified) was read as HPGD inh inactive, ALOX12 inhib inactive, PNC assembly inh inactive, Lamin A splicing inconclusive and ALDH1A1 block 22µM.
`C[N+]1(C)[C@@H]2CC[C@H]1CC(OC(=O)[C@@H](CO)c1ccccc1)C2` (stereo partly specified) gave HPGD inh inactive, ALOX12 inhib inactive, Lamin A splicing inconclusive and ALDH1A1 block inactive.
For COC(=O)C12CC3=CCC4C(=O)N(c5ccccc5)C(=O)C4C3Cc3ccccc3[C@@H]1CNC2=O (stereo partly specified) the results were HPGD inh inactive and ALDH1A1 block inactive.
Cc1nn(CCC#N)c2c1P(=S)(N1CCCC1)OC(c1ccc(F)cc1)=N2 (stereo unspecified) was read as HPGD inh 20µM, ALOX12 inhib inactive, PNC assembly inh inactive, Lamin A splicing inactive and ALDH1A1 block 7.1µM.
For O=C(Cc1ccccc1)N1CCN(CC2CC=CCC2)CC1 (stereo unspecified) the results were HPGD inh inactive, ALOX12 inhib inactive, PNC assembly inh inactive, Lamin A splicing inactive and ALDH1A1 block 13µM.
